Test [1] concerns the target Cytochrome P450 2C19 (Homo sapiens) (UniProt P33261). As to the kind of experiment: qHTS Assay for Inhibitors and Substrates of Cytochrome P450 2C19 (AID 899). Also: nearly all actives have a fitted effect of over 60% in size. Also: potency is read from the fitted curve at half-maximal effect. In a few lines:
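5 nM human CYP2C19 with 10uM Luciferin-H EGE (at KM) in 50mM KPO4, compound preincubated 10 min at 37C, then NADPH regeneration for 60 min at 37C. Luciferin read by luminescence after detection reagent; normalized to 57uM ketoconazole as full inhibition.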

The nature of test [2]: S16 Schwann cell PMP22 intronic element beta-lactamase assay (AID 624044; calls by dose curve;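 also: 0% = DMSO and -100% = potassium clavulanate positive control; nearly all actives have a fitted effect of over 15% in size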). In a few lines: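 Beta-lactamase reporter under a PMP22 intronic regulatory element in stable S16 rat Schwann cells; 24 h compound exposure. 460 nm blue signal normalized between DMSO (0%) and potassium clavulanate, with 535 nm FRET tracking viability; curves classed by r2 and response.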
Another test concerns AA1029. Put plainly: qHTS profiling for inhibitors of Plasmodium falciparum proliferation (AID 504749). Also: nearly all actives have a fitted effect of over 60% in size. Also: potency is read from the fitted curve at half-maximal effect. The settings on record: P. falciparum in erythrocytes, SYBR Green DNA, 72 h; series mostly up to 12.8 µM. In a few lines: (§1)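 Each compound contacts P. falciparum-infected red blood cells for 72 h at 37 C; lysis buffer (Tris, EDTA, saponin, Triton X, SYBR Green I) is added and fluorescence measured next morning; values normalized to controls.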
On the technique in general: In qHTS, concentration-response curves come from the screen itself.

For the next test, the system named is CP215. The test is described as above. Particulars: P. falciparum in erythrocytes, SYBR Green DNA, 72 h; series mostly up to 12.8 µM. Put shortly:
as §1

The test system of another test is CP335. Described as above. The settings on record: P. falciparum in erythrocytes, SYBR Green DNA, 72 h; series mostly up to 12.8 µM. In a few lines: as §1
The subject of another test is P93_24. Described as above. Particulars: P. falciparum in erythrocytes, SYBR Green DNA, 72 h; series mostly up to 12.8 µM. Put shortly: as §1
A further test concerns P94_40. The test is described as above. Particulars: P. falciparum in erythrocytes, SYBR Green DNA, 72 h; series mostly up to 12.8 µM. In a few lines: as §1
In another test the test system is PC26. Described as above. The settings on record: P. falciparum in erythrocytes, SYBR Green DNA, 72 h; series mostly up to 12.8 µM. Put shortly:
as §1

The next test concerns TAB109. Described as above. The settings on record: P. falciparum in erythrocytes, SYBR Green DNA, 72 h; series mostly up to 12.8 µM. Put shortly: as §1
The target of test [3] is Cytochrome P450 3A4 (Homo sapiens) (UniProt P08684). As to the kind of experiment: qHTS Assay for Activators of Cytochrome P450 3A4 (AID 885). Also: nearly all actives have a fitted effect of over 65% in size. In a few lines: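 Human CYP3A4 dealkylates Luciferin-PPXE to luciferin, which luciferase detection converts to light. Substrate was at its KM (25uM), buffer 200mM KPO4, reaction 60 min at RT.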
Sequence of Cytochrome P450 3A4 (Homo sapiens) (P08684 whole entry, looked up): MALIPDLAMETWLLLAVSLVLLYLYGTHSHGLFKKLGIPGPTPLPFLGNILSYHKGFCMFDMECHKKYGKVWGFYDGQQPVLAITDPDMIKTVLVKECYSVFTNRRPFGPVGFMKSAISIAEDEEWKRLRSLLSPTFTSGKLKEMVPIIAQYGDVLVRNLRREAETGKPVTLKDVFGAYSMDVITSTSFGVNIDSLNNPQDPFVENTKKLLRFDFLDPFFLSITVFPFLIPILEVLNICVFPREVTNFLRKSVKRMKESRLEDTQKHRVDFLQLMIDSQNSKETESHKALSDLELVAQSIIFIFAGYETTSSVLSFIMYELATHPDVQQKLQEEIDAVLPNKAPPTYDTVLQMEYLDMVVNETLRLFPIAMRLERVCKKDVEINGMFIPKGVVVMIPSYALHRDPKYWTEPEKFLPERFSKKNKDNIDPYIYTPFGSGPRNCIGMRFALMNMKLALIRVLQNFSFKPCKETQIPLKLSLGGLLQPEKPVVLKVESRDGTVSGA
Test [4] in a line: S16 Schwann cell PMP22 intronic element firefly luciferase assay (AID 624032).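 Also: plate controls were DMSO for no effect and PTC124 positive control mean for full effect; nearly all actives have a fitted effect of over 30% in size.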 In a few lines:
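Rat S16 Schwann cells stably carrying firefly luciferase driven by a PMP22 intronic element, in 10% FBS, treated 24 h at 37 C. ONE-Glo luminescence normalized to PTC124 control and DMSO (0%); curves classed by r2, magnitude and activity.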

The next test concerns 7G8. As to the kind of experiment: qHTS profiling for inhibitors of Plasmodium falciparum proliferation (AID 504749). Also: nearly all actives have a fitted effect of over 60% in size. Also: potency is read from the fitted curve at half-maximal effect. The settings on record: P. falciparum in erythrocytes, SYBR Green DNA, 72 h; series mostly up to 12.8 µM. In a few lines:
as §1

The subject of another test is CP211. The description is as above. Particulars: P. falciparum in erythrocytes, SYBR Green DNA, 72 h; series mostly up to 12.8 µM. In a few lines: as §1
The test system of a further test is W2. The test is described as above. Particulars: P. falciparum in erythrocytes, SYBR Green DNA, 72 h; series mostly up to 12.8 µM. Put shortly:
as §1

The next test deals with GB4. The description is as above. Particulars: P. falciparum in erythrocytes, SYBR Green DNA, 72 h; series mostly up to 12.8 µM. Put shortly: as §1
The next test concerns CP194. Described as above. Particulars: P. falciparum in erythrocytes, SYBR Green DNA, 72 h; series mostly up to 12.8 µM. In a few lines:
as §1

Another test concerns CP291. The description is as above. Particulars: P. falciparum in erythrocytes, SYBR Green DNA, 72 h; series mostly up to 12.8 µM. Put shortly:
as §1

A short description of test [5]: qHTS Assay for Identification of Small Molecule Agonists for Hypoxia Response Element Signaling Pathway (AID 914; active = well fitted activation curve with a large enough effect in the signal ratio, with a control signal flat, not every such curve was filed as active; the % refers to the signal ratio; also: % of control where 0% means no effect). The settings on record: ME-180 (cervical carcinoma) HRE-bla reporter, beta-lactamase ratio, CoCl2, 17 h; activation: stronger effect = higher value. Put shortly: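 HRE-bla ME-180 assay for agonist-like enhancement of an EC50 CoCl2 stimulus: 17 h at 37 degrees Celsius, CCF4 for 2.5 h, ratiometric 460/530 nm signal converted to %Activity and fitted to AC50.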

Test [6] concerns the target Cytochrome P450 3A4 (Homo sapiens) (UniProt P08684). As to the kind of experiment: qHTS Assay for Inhibitors and Substrates of Cytochrome P450 3A4 (AID 884). Also: potency is read from the fitted curve at half-maximal effect; nearly all actives have a fitted effect of over 50% in size. Put shortly:
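Luminescent readout of luciferin produced by CYP3A4 (20 nM) dealkylation of Luciferin-PPXE, 25 uM (its KM). NADPH-driven reaction ran 60 min at RT after 10 min compound preincubation; data scaled to 57 uM ketoconazole as 100% inhibition.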

Test [7] can be described thus: Confirmation and Secondary Assay for Modulators of Hemoglobin Beta Chain Splicing at IVS2 705 locus (AID 930).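 Also: HeLa cells stably expressing the EGFP-705 splicing reporter; GFP fluorescence per well restored by corrected splicing of the IVS2-705 intron in EGFP; % of control where 0% means no effect.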 Put shortly:
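HeLa IVS2-705 EGFP reporter cells, 500/well, compound 2 d at 37C; correct splicing yields fluorescent EGFP. Control: 500 nM antisense PNA. Read-out: total peak GFP intensity.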

Values without a mark were called inactive. Records with an inconclusive call do not appear. Calls of active or inactive are those of the source. Unless noted, calls follow the shape of the dose curve; as a rule, active = well fitted curve in the direction sought with a large enough effect; inconclusive = small, poorly fitted or top-dose-only effect, or another doubt; inactive = no such curve, though single readings can be large; an effect the other way counts as inactive or inconclusive.

Sequence of Cytochrome P450 2C19 (Homo sapiens) (P33261 whole entry, looked up): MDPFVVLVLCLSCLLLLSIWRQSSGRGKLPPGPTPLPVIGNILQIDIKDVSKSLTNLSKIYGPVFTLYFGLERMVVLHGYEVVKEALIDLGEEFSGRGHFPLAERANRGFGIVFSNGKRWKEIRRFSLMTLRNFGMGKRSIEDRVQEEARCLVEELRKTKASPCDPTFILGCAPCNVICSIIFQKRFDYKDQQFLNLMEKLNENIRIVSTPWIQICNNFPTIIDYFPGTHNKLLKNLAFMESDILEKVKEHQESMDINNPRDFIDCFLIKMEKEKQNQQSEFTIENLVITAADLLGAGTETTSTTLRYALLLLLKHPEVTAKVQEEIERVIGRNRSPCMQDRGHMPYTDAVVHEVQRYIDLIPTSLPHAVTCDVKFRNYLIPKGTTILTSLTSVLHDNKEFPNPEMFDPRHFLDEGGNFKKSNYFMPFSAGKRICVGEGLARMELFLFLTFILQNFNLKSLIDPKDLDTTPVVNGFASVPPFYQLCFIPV

For the compound `C[C@@]1(O)CCOC(=O)C1`, in test [1], the Potency entry is “inactive”.

Consider `CN(C/C=C\c1ccccc1)Cc1cccc2ccccc12`, for which, in test [1], the Potency was 501 nM (active). For the same compound, the Potency result (in [2]; in the test on AA1029; in the test on CP215; in the test on CP335; in the test with P93_24; in the test on P94_40) was “inactive” each time. Further, the Potency entry in the test with PC26 and in the test with TAB109 was “inactive” throughout.

For the compound `CNCCC=C1c2ccccc2C=Cc2ccccc21`, the Potency entry in [3] was “inactive”.

Take `CN1CCN([C@@H](c2ccccc2)c2ccc(Cl)cc2)CC1`: the Potency result (in [4]; in the test on CP211; with TAB109) was “inactive” each time. Further, the Potency with 7G8 was 3160 nM (active); in the test on W2, 2030 nM (active).

On to `OCCN1CCN(CCC=C2c3ccccc3Sc3ccc(Cl)cc32)CC1`, for which the Potency entry in [3] and in test [4] was “inactive” in each case. Also, the Potency is 3160 nM (active) with 7G8, 4050 nM (active) in the test on GB4 and 721 nM (active) in the test on W2.

In the case of `CO[C@H]1[C@@H](OC(N)=O)[C@H](O)[C@@H](Oc2ccc3c(O)c(NC(=O)c4ccc(O)c(CC=C(C)C)c4)c(=O)oc3c2C)OC1(C)C`, the Potency entry (in [4]; with 7G8; in the test with AA1029; with CP194; in the test on CP211; with CP215) was “inactive” in each case. Besides, the Potency entry in the test with CP291, in the test on CP335, with GB4, with P93_24, in the test with P94_40 and in the test on PC26 was “inactive” throughout. In addition, the Potency entry in the test on TAB109 is “inactive”.

As for `C[C@@H]1[C@H]2CC[C@@H]3[C@@H]4CC=C5C[C@@H](N(C)C)CC[C@]5(C)[C@@H]4CC[C@@]32CN1C`, the activation in test [5] is 23.8%.

With `CN(C)CCO[C@@H](c1ccc(Cl)cc1)c1ccccn1`, the Potency result in test [1] was “inactive”.

On to `COc1ccc(CNc2ncncc2-c2ccccc2CN(C)C)c(OC)c1`, for which the Potency in test [6] is 398 nM (active). Besides, the Potency entry in test [3] and in test [7] was “inactive” in each case.

In the case of `CN(C)CCOC(=O)[C@@H](c1ccccc1)C1(O)CCCC1`, the Potency result (in [2]; in the test with 7G8; in the test with AA1029; in the test with CP194; in the test with CP211; in the test with CP215) was “inactive” each time. Also, the Potency result with CP291, in the test on CP335, in the test on P94_40 and in the test with TAB109 was “inactive” throughout. In the test with W2, the Potency is 8490 nM (active).

Consider `CCOC(=O)O[C@]1(C(=O)COC(=O)CC)CC[C@@H]2[C@@H]3CCC4=CC(=O)C=C[C@@]4(C)[C@H]3[C@H](O)C[C@]21C`, for which the Potency result (in test [3]; in [4]; in test [2]; in the test with 7G8; in the test on AA1029; with CP194) was “inactive” throughout. In addition, the Potency result with CP211, with CP215, in the test with CP291, in the test on CP335, with GB4 and in the test with P93_24 was “inactive” each time. The Potency result in the test on P94_40, with PC26 and with TAB109 was “inactive” each time.

As for `c1ccc2c(c1)CCCc1cc(NCCN3CCOCC3)nnc1-2`, the Potency entry in test [3] was “inactive”.

For the compound `CC(C)(N=NC(C)(C)C(=N)N)C(=N)N`, the Potency result in [3] and in test [7] was “inactive” throughout.

These data come from PubChem BioAssay (NCATS).
